Among the data in PubChem BioAssay AID720597 (Broad Institute, 2013) are outcome values, retold here.

Results with a measured potency or affinity are listed apart. Active and inactive are the calls of the source.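 The calls were made as follows: active = fitted half-maximal dose no more than twice the top valid tested dose, for compounds that lower signal; inconclusive = fit invalid, or curve flat with activity between -70 and -30; inactive = potency past limit, curve flat within ±30, or signal increasing.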

In the assay the target is NAD-dependent protein deacylase sirtuin-5, mitochondrial (Homo sapiens) (UniProt Q9NXA8). The assay can be described thus: SIRT5 deacylase inhibitors, dose response, biochemical, fluorescence imaging, cherry-pick, set 6 (AID 720597).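 Also: lower AMC signal can also come from blocking the trypsin step.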 Particulars: Purified SirT5, succinyl-peptide-AMC/trypsin fluorescence; series mostly up to 15 µM.
Chain of NAD-dependent protein deacylase sirtuin-5, mitochondrial (Homo sapiens) (Q9NXA8 whole entry, looked up): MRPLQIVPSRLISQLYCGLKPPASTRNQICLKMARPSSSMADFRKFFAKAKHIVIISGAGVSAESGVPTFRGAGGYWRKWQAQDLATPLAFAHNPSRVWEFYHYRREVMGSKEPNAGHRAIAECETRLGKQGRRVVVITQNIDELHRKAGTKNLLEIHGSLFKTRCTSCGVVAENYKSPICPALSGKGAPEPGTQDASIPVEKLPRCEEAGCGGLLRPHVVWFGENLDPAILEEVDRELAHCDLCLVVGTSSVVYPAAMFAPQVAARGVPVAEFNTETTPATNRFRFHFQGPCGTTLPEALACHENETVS
`C[C@@H]1CN([C@H](C)CO)S(=O)(=O)c2ccc(C#CC3CC3)cc2O[C@@H]1CN(C)Cc1ccccc1F`: the call was inactive.

Consider `CN(C)Cc1cn(CC[C@@H]2CC[C@H](N)[C@H](CO)O2)nn1`, for which the outcome was inactive.

As to `C[C@H](CO)N1C[C@H](C)[C@@H](CN(C)Cc2ccc(Oc3ccccc3)cc2)Oc2c(NC(=O)CCCCCC(=O)Nc3ccccc3N)cccc2C1=O`, the molecule was classed as inactive.

As to `Cc1ccc(S(=O)(=O)N(C)C[C@H]2OCCCC[C@H](C)Oc3ccc(NS(=O)(=O)c4ccc(Cl)cc4)cc3C(=O)N([C@@H](C)CO)C[C@H]2C)cc1`, the molecule was classed as inactive.

In the case of `COc1ccc(C#Cc2ccc([C@@H]3[C@@H](CO)N4C(=O)CN(C(=O)c5cccnc5)C[C@H]34)cc2)cc1`, the molecule was called inactive.

In the case of `C[C@H](CO)N1C[C@H](C)[C@H](CN(C)Cc2cccc(C(F)(F)F)c2)Oc2ncc(C#Cc3ccccc3)cc2C1=O`, the result was inactive.

Consider `O=C(CCN1CCCCC1)N[C@H]1CC[C@@H](CC(=O)N2CCC(Cc3ccccc3)CC2)O[C@@H]1CO`, for which the outcome was inactive.

Consider `O=C(C[C@@H]1C[C@H]2c3cc(NC(=O)Nc4ccccc4F)ccc3O[C@H]2[C@H](CO)O1)NCC1CC1`, for which the molecule was called inactive.

On to `COCC(=O)Nc1ccc2c(c1)C(=O)N(C)C[C@@H](OC)[C@H](C)CN(Cc1ccccn1)[C@H](C)CO2`, for which the outcome was inactive.

For the molecule `COc1ccc(S(=O)(=O)Nc2ccc3c(c2)C(=O)N([C@@H](C)CO)C[C@@H](C)[C@@H](CN(C)Cc2ccc(C(F)(F)F)cc2)OCCCC[C@H](C)O3)cc1`, the result was inactive.

Consider `C[C@@H]1CN([C@@H](C)CO)C(=O)c2c(c3ccccc3n2C)-c2ccccc2CO[C@@H]1CN(C)Cc1cccc(O)c1`, for which the result was inactive.
